Inconclusive results are not listed. Active and inactive are the calls of the source. Unless noted, calls follow the shape of the dose curve; as a rule, active = well fitted curve in the direction sought with a large enough effect in the repeat runs; inconclusive = weak or mixed curves; inactive = no such curve, though single readings can be large; an effect the other way counts as inactive or inconclusive.
Tests used:
[1] = qHTS assay to identify small molecule agonists of the peroxisome proliferator-activated receptor delta (PPARd) signaling pathway - cell viability counter screen (AID 743211); also: nearly all actives have a fitted effect of over 55% in size
In short: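 Luminescent ATP viability assay (CellTiter-Glo, 30 min RT) in UAS-bla HEK293H cells carrying the PPAR delta reporter construct, 3000 cells/well, after a 17 h compound treatment at 37 C.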

[2] = qHTS assay to identify small molecule antagonists of the peroxisome proliferator-activated receptor delta (PPARd) signaling pathway - cell viability counter screen (AID 743213); also: nearly all actives have a fitted effect of over 50% in size
In short: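 CellTiter-Glo was added to PPARd-bla HEK293H wells following 17 h compound treatment in the presence of 300 nM L165041. Luminescence was recorded after 30 min at room temperature.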

[3] = qHTS assay to identify small molecule antagonists of the farnesoid-X-receptor (FXR) signaling pathway - cell viability counter screen (AID 743221; active = well fitted cell-killing curve with a large enough effect in the repeat runs, not every such curve was filed as active; also: nearly all actives have a fitted effect of over 50% in size)
In short: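 In GeneBLAzer FXR-UAS-bla HEK 293T cells stimulated with 50 uM chenodeoxycholic acid (final), compounds acted for 16 h at 37 C. Viability was assessed afterwards by CellTiter-Glo luminescence.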

[4] = target: Vitamin D3 receptor (Homo sapiens) (UniProt P11473); assay: qHTS assay to identify small molecule agonists of the vitamin D receptor (VDR) signaling pathway (AID 743222; calls by dose curve)
Sequence of Vitamin D3 receptor (Homo sapiens) (P11473 whole entry, looked up): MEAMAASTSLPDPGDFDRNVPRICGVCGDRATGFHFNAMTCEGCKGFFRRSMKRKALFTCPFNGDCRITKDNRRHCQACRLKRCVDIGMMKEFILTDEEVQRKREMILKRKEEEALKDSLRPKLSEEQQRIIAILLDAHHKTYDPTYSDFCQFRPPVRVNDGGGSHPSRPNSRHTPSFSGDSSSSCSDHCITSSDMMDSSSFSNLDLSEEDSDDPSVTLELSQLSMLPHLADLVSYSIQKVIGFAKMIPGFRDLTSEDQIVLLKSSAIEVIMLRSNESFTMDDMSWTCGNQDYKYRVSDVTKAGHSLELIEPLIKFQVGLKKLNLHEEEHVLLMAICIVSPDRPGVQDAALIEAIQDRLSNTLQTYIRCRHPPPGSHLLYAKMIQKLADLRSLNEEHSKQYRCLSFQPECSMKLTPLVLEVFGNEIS
In short: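 Using LiveBLAzer B/G FRET detection, agonism was scored in VDR-bla cells exposed overnight (16 h, 37C) to DMSO-dissolved compounds; substrate incubation was 2 h at room temperature.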

[5] = target: Vitamin D3 receptor (Homo sapiens) (UniProt P11473); assay: qHTS assay to identify small molecule antagonists of the vitamin D receptor (VDR) signaling pathway (AID 743223; active = well fitted inhibition curve with a large enough effect in the signal ratio in the repeat runs, not every such curve was filed as active; the % refers to the signal ratio)
In short: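 Agonist 1alpha,25-dihydroxyvitamin D3 (3 nM in well) was added with each compound to VDR-bla cells preincubated 4 h. Cells stood 16 h at 37C, then FRET substrate 2 h at room temperature; fluorescence intensity recorded.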

[6] = qHTS assay to identify small molecule agonists of the vitamin D receptor (VDR) signaling pathway - cell viability counter screen (AID 743224); also: series mostly up to about 63 µM; nearly all actives have a fitted effect of over 50% in size
In short: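 Counter screen for cytotoxicity: VDR-bla cells at 2,000 cells/well, 16 h compound exposure, then CellTiter-Glo luminescence after the beta-lactamase measurement.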

[7] = qHTS assay to identify small molecule antagonists of the vitamin D receptor (VDR) signaling pathway - cell viability counter screen (AID 743225); also: nearly all actives have a fitted effect of over 50% in size
In short: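 Luminescent cell viability (CellTiter-Glo) in VDR-bla HEK 293T cells after 16 h compound exposure at 37C in the presence of 3 nM final 1-alpha,25-dihydroxy vitamin D3.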

[8] = qHTS assay to identify small molecule agonists of the NFkB signaling pathway - cell viability counter screen (AID 1159515; calls by dose curve; also: series mostly up to about 61 µM; nearly all actives have a fitted effect of over 55% in size)
In short: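 Counter screen run alongside the NFkB-bla agonist assay: ME-180 reporter cells exposed to compounds for 5 hr, then lysed with CellTiter-Glo in the same wells. Luminescence, read after 30 min, reflects viable cells.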

[9] = qHTS assay to identify small molecule agonists of the endoplasmic reticulum stress response signaling pathway (AID 1159516; active = well fitted activation curve with a large enough effect in the signal ratio in the repeat runs, not every such curve was filed as active; the % refers to the signal ratio)
In short: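 For this screen, HeLa cells stably carrying beta-lactamase under the ER stress response element received test compounds, positive controls or DMSO for 5 hr at 37 C; B/G FRET substrate was then added and dual-wavelength emission recorded.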

[10] = qHTS assay to identify small molecule antagonists of the retinoid-related orphan receptor gamma (ROR-gamma) signaling pathway - cell viability counter screen (AID 1159520); also: nearly all actives have a fitted effect of over 50% in size
In short: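 Tet-on ROR gamma CHO cells (1,000/well) were plated 4 hr, given compounds in DMSO for 2 hr at 37 C, then induced with 1 uM final doxycycline for 16 hr. Viability was read as ATP by CellTiter-Glo luminescence after 30 min.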

[11] = target: Nuclear receptor ROR-gamma (Homo sapiens) (UniProt P51449); assay: qHTS assay to identify small molecule antagonists of the retinoid-related orphan receptor gamma (ROR-gamma) signaling pathway (AID 1159521)
In short: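 CHO cells expressing RORγ under a TET-on promoter, luciferase under RORE control. Dox 1 uM final, 16 h; compounds added 2 h prior. Luminescence decrease measured.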

[12] = qHTS assay to identify small molecule agonists of the AP-1 signaling pathway - cell viability counter screen (AID 1159525; calls by dose curve; also: nearly all actives have a fitted effect of over 55% in size)
In short: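 Each titration point was normalised to DMSO and tetra n-octyl ammonium bromide controls. The read was Cell Titer Glo luminescence after 30 min at RT, following 5 h compound exposure of ME-180 AP-1-bla cells at 37 °C.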

[13] = qHTS assay to identify small molecule agonists of the AP-1 signaling pathway (AID 1159526; calls by dose curve)
[14] = target: Peroxisome proliferator-activated receptor delta (Homo sapiens) (UniProt Q03181); assay: qHTS assay to identify small molecule antagonists of the peroxisome proliferator-activated receptor delta (PPARd) signaling pathway (AID 743215; active = well fitted inhibition curve with a large enough effect in the signal ratio in the repeat runs, not every such curve was filed as active; the % refers to the signal ratio;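 also: cells stimulated with agonist L165041 at 300 nM final during compound exposure; series mostly up to about 62 µM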)
Sequence of Peroxisome proliferator-activated receptor delta (Homo sapiens) (Q03181 whole entry, looked up): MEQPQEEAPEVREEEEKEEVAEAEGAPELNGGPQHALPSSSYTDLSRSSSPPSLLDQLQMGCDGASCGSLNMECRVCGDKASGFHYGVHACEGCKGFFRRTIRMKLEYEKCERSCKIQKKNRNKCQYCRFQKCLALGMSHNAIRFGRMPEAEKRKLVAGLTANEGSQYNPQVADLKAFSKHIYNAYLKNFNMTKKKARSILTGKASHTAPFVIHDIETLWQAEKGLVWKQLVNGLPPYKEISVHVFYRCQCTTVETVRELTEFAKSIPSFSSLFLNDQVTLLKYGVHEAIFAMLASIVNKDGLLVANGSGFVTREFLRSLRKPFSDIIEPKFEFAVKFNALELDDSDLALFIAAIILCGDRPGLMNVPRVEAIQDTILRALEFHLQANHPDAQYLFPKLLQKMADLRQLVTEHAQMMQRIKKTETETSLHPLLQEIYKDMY
In short: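 Screen format: qHTS, antagonist mode. HEK293H PPARd-bla cells received compound and 300 nM L165041 (final), 17 h, 37 C. Beta-lactamase detected via FRET substrate fluorescence, 2 h, room temperature.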

[15] = qHTS assay to identify small molecule agonists of the endoplasmic reticulum stress response signaling pathway - cell viability counter screen (AID 1159517; calls by dose curve)
In short: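 Cpd-treated ESRE-bla HeLa (5 hr, 37 C) → LiveBLAzer 2 hr RT → CellTiter-Glo 30 min RT → luminescence.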

[16] = target: Retinoic acid receptor RXR-alpha (Homo sapiens) (UniProt P19793); assay: qHTS assay to identify small molecule agonists of the RXR signaling pathway (AID 1159527; calls by dose curve; also: nearly all actives have a fitted effect of over 35% in size)
Sequence of Retinoic acid receptor RXR-alpha (Homo sapiens) (P19793 whole entry, looked up): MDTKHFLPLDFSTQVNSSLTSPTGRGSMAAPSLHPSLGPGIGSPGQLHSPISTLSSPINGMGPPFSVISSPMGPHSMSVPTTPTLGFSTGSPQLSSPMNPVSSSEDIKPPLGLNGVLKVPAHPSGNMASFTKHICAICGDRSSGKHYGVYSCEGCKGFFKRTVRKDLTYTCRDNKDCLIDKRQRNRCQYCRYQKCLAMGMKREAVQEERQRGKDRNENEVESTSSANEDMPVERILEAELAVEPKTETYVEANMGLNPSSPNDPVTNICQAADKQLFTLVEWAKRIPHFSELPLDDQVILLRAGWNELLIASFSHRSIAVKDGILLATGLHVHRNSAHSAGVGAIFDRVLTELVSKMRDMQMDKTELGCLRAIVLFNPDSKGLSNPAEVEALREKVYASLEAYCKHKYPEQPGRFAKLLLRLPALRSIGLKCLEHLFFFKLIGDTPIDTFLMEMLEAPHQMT
In short: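 Beta-lactamase reporter assay, agonist format. Engineered HEK 293T line, charcoal-stripped FBS at 2%, overnight (16 hr) exposure, fluorescence at 460 and 530 nm after 405 nm excitation.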

[17] = target: Peroxisome proliferator-activated receptor delta (Homo sapiens) (UniProt Q03181); assay: qHTS assay to identify small molecule agonists of the peroxisome proliferator-activated receptor delta (PPARd) signaling pathway (AID 743212; calls by dose curve)
In short: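 Cells expressing a UAS-driven beta-lactamase reporter (PPARd-bla HEK293H) were given test compounds after a 5 h settle and kept at 37 C. Reporter activity was then measured as FRET fluorescence using LiveBLAzer B/G substrate.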

[18] = qHTS assay to identify small molecule agonists of the farnesoid-X-receptor (FXR) signaling pathway - cell viability counter screen (AID 743218); also: nearly all actives have a fitted effect of over 45% in size
In short: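 Same-well cytotoxicity check on FXR-UAS-bla HEK 293T cells: 5 h attachment, 16 h compound at 37 C, CellTiter-Glo luminescence read at room temperature after 30 min.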

[19] = target: Bile acid receptor (Homo sapiens) (UniProt Q96RI1); assay: qHTS assay to identify small molecule agonists of the farnesoid-X-receptor (FXR) signaling pathway (AID 743220; active = well fitted activation curve with a large enough effect in the signal ratio in the repeat runs, not every such curve was filed as active; the % refers to the signal ratio)
Sequence of Bile acid receptor (Homo sapiens) (Q96RI1 whole entry, looked up): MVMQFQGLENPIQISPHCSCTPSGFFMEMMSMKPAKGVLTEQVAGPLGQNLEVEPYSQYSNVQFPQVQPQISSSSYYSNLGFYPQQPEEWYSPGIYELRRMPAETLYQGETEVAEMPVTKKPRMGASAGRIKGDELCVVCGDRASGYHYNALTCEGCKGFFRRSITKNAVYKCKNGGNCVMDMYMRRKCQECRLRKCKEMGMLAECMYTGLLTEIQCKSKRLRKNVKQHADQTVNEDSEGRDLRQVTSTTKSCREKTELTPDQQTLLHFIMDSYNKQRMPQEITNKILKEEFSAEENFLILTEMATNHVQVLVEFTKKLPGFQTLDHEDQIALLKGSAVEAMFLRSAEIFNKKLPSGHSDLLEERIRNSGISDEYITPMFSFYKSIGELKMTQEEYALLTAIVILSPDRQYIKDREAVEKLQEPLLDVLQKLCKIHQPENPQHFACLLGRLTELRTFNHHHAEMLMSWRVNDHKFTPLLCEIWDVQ
In short: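 FXR-UAS-bla HEK 293T cells carrying a UAS-driven beta-lactamase reporter were plated for 5 h at 37C/5% CO2, then exposed to DMSO-dissolved Tox21 10K compounds for 16 h at 37C. A LiveBLAzer B/G FRET substrate was loaded for 2 h at room temperature before fluorescence reading.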

[20] = target: Bile acid receptor (Homo sapiens) (UniProt Q96RI1); assay: qHTS assay to identify small molecule antagonists of the farnesoid-X-receptor (FXR) signaling pathway (AID 743217; active = well fitted inhibition curve with a large enough effect in the signal ratio in the repeat runs, not every such curve was filed as active; the % refers to the signal ratio)
In short: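 Quantitative HTS, beta-lactamase reporter format: FXR-UAS-bla HEK 293T cells co-treated 16 h at 37 °C with compounds and 50 uM final chenodeoxycholic acid, then read by B/G FRET fluorescence.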

Measured: Potency

O=C(O)/C=C/c1cnc[nH]1
not listed: [14] | [15] | [16] | [17] | [18] | [19] | [20]
inactive: all other assays above

CCCCCCc1ccc(N)cc1
inactive: [1] | [2] | [14] | [3] | [4] | [8] | [9] | [10] | [11] | [12] | [13]

CC1=CCC(C(C)C)C=C1 (stereo not given)
inactive: [1] | [2] | [3] | [6] | [7] | [8] | [9] | [15] | [10] | [13] | [16]

CC(C(=O)O)c1ccc(C(=O)c2ccccc2)s1 (stereo not given)
not listed: [7] | [15] | [16] | [20]
inactive: all other assays above

CCCCCC/C=C/C=O
inactive: [17] | [18] | [3] | [6] | [8] | [9] | [15] | [10] | [11] | [16]

c1ccc(OCc2ccc(CCCN3CCOCC3)cc2)cc1
not listed: [15] | [16] | [19] | [20]
inactive: all other assays above

CN1CCC(=C2c3ccccc3CCc3sccc32)CC1
inactive: [17] | [14] | [19] | [6] | [8] | [9] | [15] | [10] | [11] | [16]

C=C(C)C(=O)OC(C)C
inactive: [1] | [2] | [3] | [4] | [7] | [8] | [9] | [15] | [10] | [11] | [16]

O=S1(=O)c2cccc3cccc(c23)N1CCCN1CCN(c2ccc(F)cc2)CC1
not listed: [1] | [13] | [14] | [15] | [16] | [17] | [20]
inactive: all other assays above

CN1CCC(=C2c3ccccc3C=Cc3ccccc32)CC1
inactive: [19] | [4] | [5] | [6] | [7] | [8] | [9] | [15] | [10] | [11] | [16]

CN(C)CCCNCCCN
not listed: [15] | [16]
inactive: all other assays above
